# Screening results deposited in PubChem BioAssay by Broad Institute.
# Sampled rows, rich in hits. Any-hit rate of the full collection: about 2.5%.
# c-Myc SMM: binders of human c-Myc | P01106 | small molecule microarray, His-c-Myc binding, anti-His fluorescence | calls only | 1.5% of 17,000 active;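 active means spot fluorescence over background with P-value below 7% in all four replicate spots, showing protein binding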;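 further: score is binary with 100 for all four spots passing and 0 otherwise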
# NFkB binder: binds human NF-kappa-B p105 on microarray | P19838 | Small molecule microarray, anti-His fluorescence binding | AID 624139 | calls only | 1.3% of 17,000 active;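 active means spot fluorescence over background significantly raised, with a chance value under 7% in all four replicate spots of the compound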;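 further: probe protein is his-tagged human p50 processed subunit at 1 µg/ml; raw spot fluorescence signals with no normalization applied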
# Target sequence (P19838 1-433 limits assumed): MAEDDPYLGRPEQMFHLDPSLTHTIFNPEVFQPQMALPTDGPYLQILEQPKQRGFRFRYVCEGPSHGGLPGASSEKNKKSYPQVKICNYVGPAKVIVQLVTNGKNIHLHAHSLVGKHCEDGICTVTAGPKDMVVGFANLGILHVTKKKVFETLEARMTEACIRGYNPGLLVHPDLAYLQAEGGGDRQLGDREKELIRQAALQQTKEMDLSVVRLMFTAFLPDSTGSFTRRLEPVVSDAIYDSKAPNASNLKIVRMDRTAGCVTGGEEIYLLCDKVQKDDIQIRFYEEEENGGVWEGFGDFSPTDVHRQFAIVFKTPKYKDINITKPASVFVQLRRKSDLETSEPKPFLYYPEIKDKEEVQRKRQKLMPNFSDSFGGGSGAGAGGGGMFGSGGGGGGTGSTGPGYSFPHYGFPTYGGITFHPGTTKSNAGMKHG
# STAT3 SMM: binds human STAT3 on microarray; Small molecule microarray, His-STAT3 binding, anti-His fluorescence; P40763; calls only; 0.2% of 17,000 active; AID 624138;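 active means compounds whose four printed spots each show fluorescence over background unusually high for their array block, chance value under 7%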
# p53 mut binder: binds human mutant p53 on microarray; calls only; small molecule microarray binding, anti-GST fluorescence; 0.4% of 17,000 active; AID 624136;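 active means compounds whose four printed spots each glow above background more than chance allows, each with a p-value under 7%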
# * hit, by the source's call; i = inactive; . = not tested or not shown; + = active, no number.
SMILES,c-Myc SMM,NFkB binder,STAT3 SMM,p53 mut binder
C[C@H]1CCCCO[C@@H](CN(C)C(=O)C2CCCCC2)[C@@H](C)CN([C@@H](C)CO)C(=O)c2cc(NC(=O)Nc3ccccc3)ccc2O1,+,+,i,i
C[C@@H]1CN([C@@H](C)CO)C(=O)c2cc(NC(=O)Nc3ccc4c(c3)OCO4)ccc2O[C@@H]1CN(C)CC1CCCCC1,i,i,i,i
COc1ccc(S(=O)(=O)Nc2cccc3c2O[C@@H](CN(C)Cc2ccc(C(F)(F)F)cc2)[C@H](C)CN([C@H](C)CO)C3=O)cc1,i,i,+,i
COc1cccc2cc(C(=O)C3C(=O)C(=O)N(c4nc(C)c(C)s4)C3c3ccco3)oc12 (configuration not stated),+,i,i,i
N#Cc1c(C(F)(F)F)cc(-c2ccc(Br)cc2)nc1SCCC(=O)O,+,+,i,i
C[C@H](CO)N1C[C@H](C)[C@@H](CN(C)CC2CC2)OCCCC[C@H](C)Oc2ccc(NC(=O)Nc3cccc4ccccc34)cc2C1=O,i,+,i,i
C/C=C/CC(C)C(O)C1C(=O)NC(CC)C(=O)N(C)CC(=O)N(C)C(CC(C)C)C(=O)NC(C(C)C)C(=O)N(C)C(CC(C)C)C(=O)NC(C)C(=O)NC(C)C(=O)N(C)C(CC(C)C)C(=O)N(C)C(CC(C)C)C(=O)N(C)C(C(C)C)C(=O)N1C (configuration not stated),.,+,i,i
Cc1ccc(NC(=O)CSc2nnc(-c3ccc(Cl)cc3Cl)n2-c2ccccc2)cc1,i,i,i,i
COc1ccc(C#Cc2ccc3c(c2)[C@]2(C(=O)N3)[C@H](C(=O)N3CCc4cc(OC)c(OC)cc4C3)[C@H]3C(=O)O[C@H](c4ccccc4)[C@H](c4ccccc4)N3[C@@H]2c2ccc(OCCO)cc2)cc1,i,+,i,i
C[C@@H]1O[C@@H](O[C@H]2[C@H](O[C@H]3CC[C@@]4(C)C(CC[C@]5(C)C4CC=C4C6CC(C)(C)CC[C@]6(C(=O)O[C@@H]6O[C@H](CO[C@@H]7O[C@H](CO)[C@@H](O[C@@H]8O[C@@H](C)[C@H](O)[C@@H](O)[C@H]8O)[C@H](O)[C@H]7O)[C@@H](O)[C@H](O)[C@H]6O)CC[C@]45C)[C@]3(C)CO)OC[C@H](O)[C@@H]2O)[C@H](O)[C@H](O)[C@H]1O (some centres not stated),i,i,i,i
COc1ccccc1C1C(C(=O)c2ccco2)C(=O)C(=O)N1c1cc(C)on1 (configuration not stated),i,i,i,i
COC(=O)C(CC#Cc1ccc2c(c1)[C@]1(C(=O)N2)[C@H](C(=O)N2CCc3cc(OC)c(OC)cc3C2)[C@H]2C(=O)O[C@H](c3ccccc3)[C@H](c3ccccc3)N2[C@@H]1c1ccc(OCCO)cc1)C(=O)OC,i,i,i,i
COc1cc2c(cc1OC)CN(C(=O)[C@@H]1[C@H]3C(=O)O[C@H](c4ccccc4)[C@H](c4ccccc4)N3[C@H](c3ccc(OCCO)cc3)[C@@]13C(=O)Nc1ccc(C#CC4(O)CCCCCC4)cc13)CC2,i,+,i,i
C[C@@H]1CN([C@H](C)CO)C(=O)Cc2cc(NC(=O)Nc3ccc(C(F)(F)F)cc3)ccc2O[C@@H]1CN(C)Cc1ccncc1,+,+,i,i
O=C1O[C@@H](c2ccccc2)[C@@H](c2ccccc2)N2[C@@H](c3ccc(OCCO)cc3)[C@]3(C(=O)Nc4ccc(C#CCCO)cc43)[C@@H](C(=O)N3CCCCCCC3)[C@H]12,i,i,i,i
COc1ccc(Cn2c3ccc(Br)cc3c3nc4ccccc4nc32)cc1OC,+,i,i,i
OC(CSc1nc2ccccc2s1)Cn1c2ccccc2c2ccccc21 (configuration not stated),i,i,i,i
Cc1ccc2nc(-c3ccc(NC(=O)CN4CCN(C(=O)C5CCCO5)CC4)cc3)sc2c1 (configuration not stated),i,i,i,i
CC(C)c1ccccc1NC(=O)CSc1nc(-c2ccccc2)cc(=O)[nH]1,i,i,i,i
COc1ccc(C#Cc2ccc3c(c2)[C@]2(C(=O)N3)[C@H](C(=O)NC[C@H](O)c3ccccc3)[C@H]3C(=O)O[C@H](c4ccccc4)[C@H](c4ccccc4)N3[C@@H]2c2ccccc2OCCO)cc1,i,i,i,i
CC(C)(C)c1cc(C(=O)CSc2nc3ccccc3[nH]2)cc(C(C)(C)C)c1O,i,i,i,i
C=CCOC(=O)[C@H]1[C@@H]2C(=O)O[C@@H](c3ccccc3)[C@@H](c3ccccc3)N2[C@@H](c2ccc(OCCOC(=O)[C@H]3C[C@H]4C(=O)N[C@@H](CCCCNC(C)=O)C(=O)N4[C@H]3c3cccc(OCCO)c3)cc2)[C@]12C(=O)Nc1ccccc12,i,i,i,i
C[C@H]1CCCCO[C@H](CN(C)C(=O)Nc2ccc(C(F)(F)F)cc2)[C@@H](C)CN([C@@H](C)CO)C(=O)c2cc(NS(C)(=O)=O)ccc2O1,+,+,+,i
C=C1C(=O)C23CC(O)C4C(C)(C(=O)OC5OC(CO)C(O)C(O)C5O)CCCC4(C)C2=CCC1(O)C3 (configuration not stated),i,i,i,i
Cc1nc(S(=O)(=O)N[C@H]2CCN(Cc3cccc(OCCO)c3)C2)cn1C,i,i,i,i
SMILES,c-Myc SMM,NFkB binder,STAT3 SMM,p53 mut binder
COC(=O)c1cccc2nc3c(C(C)O)cccc3nc12 (configuration not stated),+,i,i,i
C=CC1(C)C=C2CCC3C(C)(C)C(O[C@@H]4O[C@@H](CO)[C@H](O)[C@H]4O)CCC3(C)C2CC1O[C@@H]1O[C@H](C)[C@H](O)[C@H](O)[C@H]1O (some centres not stated),i,+,i,i
CS(=O)(=O)N(CC(=O)O)c1ccc(C23CC4CC(CC(C4)C2)C3)cc1,+,i,i,i
C[C@H]1CN([C@@H](C)CO)C(=O)c2cccc(NC(=O)Nc3ccc(C(F)(F)F)cc3)c2O[C@@H]1CN(C)CC1CC1,i,i,+,i
C[C@@H]1CN([C@@H](C)CO)C(=O)c2cccc(NC(=O)Nc3ccc(C(F)(F)F)cc3)c2O[C@@H]1CN(C)CC1CC1,i,i,i,i
C[C@H](CO)N1C[C@H](C)[C@@H](CN(C)C(=O)Nc2ccc(C(F)(F)F)cc2)Oc2c(NC(=O)NC3CCCCC3)cccc2C1=O,+,+,i,i
C[C@@H]1CN([C@H](C)CO)C(=O)c2cccc(NC(=O)NC3CCCCC3)c2O[C@@H]1CN(C)C(=O)Nc1ccc(C(F)(F)F)cc1,i,i,i,i
O=C(Nc1ccccc1[N+](=O)[O-])c1cccc(S(=O)(=O)Nc2ccccc2)c1,i,i,i,i
C[C@@H]1CCCCO[C@@H](CN(C)Cc2ccccc2)[C@H](C)CN([C@@H](C)CO)C(=O)c2cc(NC(=O)CCCN(C)C)ccc2O1,i,i,i,i
COc1ccc(N(CC(=O)O)S(C)(=O)=O)cc1OC,i,i,i,i
